Compounds without any hit were thinned out: in the full panel of roughly 83,000, 20% have a hit.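 Compound tested at a single concentration for 48 hours in 96-well plates; a percent growth value below 10 was scored as active.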 The source made the active and inactive calls.

The experiment deals with MDA-MB-468 breast. The experiment can be described thus: NCI-60 one-dose screen, 48 h (100 = growth as untreated, 0 = no growth, -100 = all killed). The conditions noted are these: 10 µM unless noted.
Regarding `CC(C)CCc1nc2ccc(NCc3ccc(OCCN4CCC(C)CC4)cc3)cc2[nH]1`, the growth is 65.6% (inactive).

With `COc1c(Cl)ccc2c(-c3nc4cc(Cl)c(F)cc4s3)cc(=O)oc12`, the growth is 80% (inactive).

`COc1cc2nccc(Oc3ccc(NC(=O)C4(C(=O)Nc5ccc(F)cc5)CC4)cc3)c2cc1OC`: the growth is 33.6% (inactive).

`COc1ccc(/C=C/c2c(C(C)=O)c(C)nc3ccccc23)cc1`: the growth was 39.6% (inactive).

Regarding `COc1ccc(/C=C2\COc3ccc(-c4ccccc4)cc3C2=O)c(OC)c1`, the growth was 57% (inactive).

Take `CN(C)C(=S)N=Nc1c(O)[nH]c2ccccc12`: the growth is -2.36% (active).

With `CC12CCC3c4ccccc4CCC3(CO1)C2` (stereo not given), the growth is 88.7% (inactive).

As to `NCCN1CCNCC1`, the growth was 95.2% (inactive).

For `COc1ccc(C(=O)N2C=Cc3ccccc3C2C#N)cc1` (stereo not given), the growth was 82.9% (inactive).

As to `N#Cc1ccc(O)c(C2=NCC(c3ccc(-c4ccccc4)cc3)O2)c1` (stereo not given), the growth was 26.9% (inactive).

As for `NCCOCCOc1ccccc1`, the growth is 118% (inactive).

As to `CCCCCCCCCCCCCCCCCC1=NCCN1CS(=O)(=O)O`, the growth is 99.2% (inactive).

Turning to `COc1ccc(C(=O)c2c(N)c(C#N)cn2-c2ccccc2OC)cc1`, the growth is 31% (inactive).

Take `O=C1Nc2ccc(C(=O)O)c(O)c2C1=O`: the growth is 108% (inactive).

With `Cc1ccc(C)n1-c1ccsc1C(=O)NNC(=O)C(Cl)Cl`, the growth was 103% (inactive).

For the compound `Nc1ccc(CC(=O)O)c(N)c1`, the growth is 88.5% (inactive).

For the compound `CCN(CC)CCCNc1ccc(Nc2ccc(OC)cc2)cc1`, the growth was 78.8% (inactive).

For `Clc1nc2ccc(Br)cc2cc1-c1nc2ccccc2[nH]1`, the growth is 76.3% (inactive).

With `CSc1nc2ccccc2cc1/C=C1/C=C(c2ccccc2)NC1=O`, the growth was 61.6% (inactive).

As to `O=C(CNC(=O)c1cccc2ccccc12)Nc1ccccc1Cc1ccccc1`, the growth was 13.7% [5 µM] (inactive).

In the case of `CCCCCCN1CCN(Cc2ccc(N(CC)CC)cc2)C(=O)C1=O`, the growth is 22.9% (inactive).

On to `CCCCCCCCO/N=C\c1c2c(O)c3c(O)c(C)c4c(c3c1O)C(=O)C(C)(O/C=C\C(OC)C(C)C(OC(C)=O)C(C)C(O)C(C)C(O)C(C)/C=C\C=C(\C)C(=O)N2)O4` (stereo not given), for which the growth is 3.49% (active).

Turning to `COc1cc2nc(Cc3ccc(C)cc3)[nH]c(=O)c2cc1OC`, the growth is 98.8% (inactive).

As for `CN1CCN(Cc2ccc(NC(=O)c3cncc(C#Cc4ncc5cnccn45)c3)cc2C(F)(F)F)CC1`, the growth is 86.7% (inactive).

Consider `COc1ccc2nc(-c3ccc(-c4noc(-c5ccc(Cl)cc5)n4)cc3)[nH]c2c1`, for which the growth is 37.5% (inactive).

On to `CC(=O)N1C/C(=C/c2ccc(Cl)cc2)C(=O)/C(=C/c2ccc(Cl)cc2)C1`, for which the growth was -80% (active).

For the compound `Cc1nc(-c2ccccc2)cc2c(O)c(C(=O)N/N=C/c3ccc(N(C)C)cc3)[nH]c(=O)c12`, the growth was 77.6% (inactive).

As to `COc1ccc2cc1Oc1ccc(cc1)C[C@H]1c3c(cc4c(c3Oc3cc5c(cc3OC)CCN(C)[C@@H]5C2)OCO4)CCN1C`, the growth was 7.08% (active).

Regarding `Cc1ccccc1-n1nnc(C(=O)Nc2nc3ccc(F)cc3s2)c1C`, the growth was 32.8% (inactive).

In the case of `COc1ccc(-c2csc(NC(=O)CSc3nc(C)c(-c4ccccc4)n3Nc3ccccc3)n2)cc1`, the growth is 91.3% (inactive).

`Cc1nc(Nc2n[nH]c3c2CN(C(=O)N[C@H](CN(C)C)c2ccccc2)C3(C)C)c2sccc2n1`: the growth was -44.3% (active).

With `O=C(/C=C/c1ccccc1)n1c(-c2ccc(Cl)cc2)nc2ccccc21`, the growth is -6.61% (active).

Take `CC(=O)CCSc1ccc(OC(C)=O)cc1`: the growth is 101% (inactive).

As for `CC12OC(CC(O)C1O)n1c3ccccc3c3c4c(c5c6ccccc6n2c5c31)C(=O)N(CCN1CCOCC1)C4=O` (stereo not given), the growth is -30.4% (active).

With `CC[C@@H]1OC(=O)[C@H](C)[C@@H](O[C@H]2C[C@@](C)(OC)[C@@H](O)[C@H](C)O2)[C@H](C)[C@@H](O[C@@H]2O[C@H](C)C[C@H](N(C)C)[C@H]2O)[C@](C)(O)C[C@@H](C)[C@@H]2N[C@@H](COCCOC)O[C@H]([C@H]2C)[C@]1(C)O`, the growth was 109% (inactive).

With `COc1ccc(/C(C)=N/NS(=O)(=O)c2ccc(C)cc2)cc1OC`, the growth was 104% (inactive).

For `N=c1c2c(-c3ccccc3)c(-c3ccccc3)oc2ncn1NC(=O)c1cccnc1`, the growth was 105% (inactive).

Take `COc1ccccc1/C=C/C(=O)c1nnn(-c2ccc(F)cc2)c1C`: the growth was 38.2% (inactive).

Turning to `O=C(Oc1ccccc1[N+](=O)[O-])C1CCCN1C(=O)OCc1ccccc1` (stereo not given), the growth is 97.3% (inactive).

Regarding `Cc1c(CC(=O)Nc2ccccc2)nnn1-c1ccccc1`, the growth is 117% (inactive).

For the origin of these results see PubChem BioAssay (NCI).
